Screens from PubChem BioAssay.
TDP1 cell CPT: growth inhibition of DT40 Tdp1-/-;hTDP1 cells with camptothecin (screen for TDP1 inhibitors); chicken DT40 Tdp1-/-;hTDP1 cells + 20 nM CPT, ATP luminescence, 48 h; hit rate 12% among 420,000; Potency, µM (titrated, usually from 46.2 µM), without a hit: at the highest dose activity change, negative = growth inhibition, usual class: inhibitors; AID 686979; also: potency is read from the fitted curve at half-maximal effect; nearly all actives have a fitted effect of over 55% in size
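Cell growth measured by CellTiter-Glo luminescence after a minimum 48 h, 37 C compound exposure with 20 nM CPT in Tdp1-knockout DT40 cells stably expressing hTDP1, seeded 400/well; qHTS titration format.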
IL1B secr inh: blocks inflammasome-driven IL-1 beta release | THP-1 LPS/ATP IL-1B secretion, AlphaLISA, 16 h; hits give low values | activity change, % at 57.5 µM | hit rate 4.7% among 360,000; in the data active = activity change below about -50%; inconclusive = mostly about -30% to -49%
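THP-1 cells pretreated 1 hr with compounds (up to 57.5 uM final), then stimulated with LPS (250 ng/mL final) plus ATP (1.25 mM final); secreted IL-1B measured by AlphaLISA after 16 hr, decreased signal indicating inhibition.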
TDP1 cell noCPT: qHTS for Inhibitors of human tyrosyl-DNA phosphodiesterase 1 (TDP1): qHTS in cells in absence of CPT; DT40 Tdp1-/- hTDP1 cells, no CPT, ATP luminescence, 48 h; Potency, µM (top dose mostly 46.2 µM), for inactives: at the top dose activity change, negative = growth inhibition, usual class: inhibitors; hit rate 15% among 420,000; also: potency is read from the fitted curve at half-maximal effect; nearly all actives have a fitted effect of over 55% in size
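Chicken DT40 Tdp1-/- cells stably complemented with human TDP1 were seeded at 400 cells/well with DMSO in place of 20 nM camptothecin. After compound pinning, cells grew at least 48 hr at 37 °C; viability read by CellTiter-Glo luminescence.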
HT1080-NT tox: kills 2HG-producing HT-1080-NT fibrosarcoma cells. HT-1080-NT fibrosarcoma viability, CellTiter-Glo ATP luminescence, 48 h. AID 686970. Potency, µM (titrated, usually from 46.1 µM), for inactives: at the highest dose activity, negative = less viability, usual class: cytotoxic. hit rate 1.6% among 360,000;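 also: NT is the 2HG producing partner of a matched IDH1 knockdown line; potency is read from the fitted curve at half-maximal effect; 0% = DMSO-treated cells and -100% = media-only wells without cells; nearly all actives have a fitted effect of over 55% in size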
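HT-1080-NT; 750 cells/well; 5% FBS RPMI; 48 h compound, 37 degrees C; CellTiter-Glo luminescence; curve fitting and curve-class assignment.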
ELG1 DNA repair: inhibitors of ELG1-dependent DNA repair in HEK293T cells. Potency, µM (titrated, usually from 46.1 µM), for the others: at the highest dose activity change, negative = inhibition, actives largely listed as inhibitors. hit rate 2.3% among 330,000. HEK293T ELG1-luciferase reporter, luminescence, 16 h; DNA damage induced by 5-fluorouridine; also: potency is read from the fitted curve at half-maximal effect; nearly all actives have a fitted effect of over 55% in size
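Quantitative HTS, concentration-response format. 2,000 cells/well co-treated with 5-fluorouridine and compound, 16 hr in 5% CO2 at 37 °C; ONE-Glo luminescence read after 30 min.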
HT1080 IDH1KD tx: HT-1080 IDH1 knockdown cell toxicity (counter line) | AID 686971 | Potency, µM (doses to about 46.1 µM), without a hit: at the top dose activity, negative = toxicity, usual class: cytotoxic | HT-1080 IDH1 knockdown viability, ATP luminescence, 48 h | hit rate 2% among 360,000;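 also: potency is read from the fitted curve at half-maximal effect; 0% = DMSO wells and -100% = cell-free medium wells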
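CellTiter-Glo luminescence after 48 h compound exposure at 37 degrees C of IDH1-knockdown HT-1080 cells in 5% FBS RPMI. %Activity scaled between DMSO wells and cell-free media wells, with curves fitted and assigned curve classes.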
Active calls of the source: *; ? = inconclusive; · = no result given; [ ] = dose if it differs, or a comment. This is a sample that favours compounds with a hit; in the whole collection about 19% have one here. Unless noted, calls follow the shape of the dose curve; as a rule, active = well fitted curve in the direction sought with a large enough effect; inconclusive = small, poorly fitted or top-dose-only effect, or another doubt; inactive = no such curve, though single readings can be large; an effect the other way counts as inactive or inconclusive. Unless noted, % is scaled to controls: 0 for no effect and ±100 for the full control effect.

SMILES | TDP1 cell CPT | IL1B secr inh | TDP1 cell noCPT | HT1080-NT tox | ELG1 DNA repair | HT1080 IDH1KD tx
COc1ccc(CCNC(=O)c2ccc3c(c2)N(Cc2ccccc2)C(=O)c2ccccc2S3=O)cc1OC (stereo unspecified) | 16µM* | · | 12µM* | · | · | ·
COc1cc(-c2cc(C(=O)N(C)Cc3ccccc3)c3ccccc3n2)cc(OC)c1OC | 15µM* | -23 | 15µM* | -7% | ? | -17%
O=C(c1ccc(F)cc1)c1c[nH]c(C(=O)NCc2ccco2)c1 | ? | ? | 12µM* | -5% | -9% | -2%
COc1ccc2c(c1)c1nnc(SC)nc1n2Cc1ccccc1 | 10µM* | · | 11µM* | 5% | · | 10%
CCS(=O)(=O)N1Cc2ccccc2CC1C(=O)Nc1ccc(F)cc1 (stereo unspecified) | -3% | 16 | -3% | 29% | ? | -2%
CN1CCN(c2ncc3nc(-c4cccs4)c(=O)n(C[C@H]4CCCO4)c3n2)CC1 | 12µM* | · | 5.2µM* | · | · | ·
COc1ccc(NC(=O)C(Cc2ccccc2)NS(=O)(=O)c2ccc3c(c2)CCN3C(C)=O)cc1 (stereo unspecified) | -29% | · | ? | · | · | ·
CC(C)CC(=O)N(Cc1ccc(F)cc1)C1CCS(=O)(=O)C1 (stereo unspecified) | 20% | 47 | -9% | 14% | 8% | ?
CCSc1nc(-c2ccco2)ccc1C#N | 23µM* | -21 | ? | -11% | 1% | 5%
CCSc1nnc(NC(=O)CCCOc2ccc(C)cc2)s1 | -7% | 11 | ? | 0% | 8% | -3%
O=C(COC(=O)c1ccccc1F)NC1CCCC1 | 2% | 7 | -12% | 18% | 16% | 17%
CCS(=O)(=O)N1Cc2ccccc2CC1C(=O)N1CCN(c2cccc(C)c2C)CC1 (stereo unspecified) | ? | 4 | 15µM* | -2% | ? | -3%
CCn1ncc(CN2CCC(C(=O)Nc3cccc(-c4cccc(F)c4)c3)CC2)c1C | ? | -8 | 6.5µM* | -3% | 14% | ?
COc1ccc(C(CNC(=O)c2cccc(S(=O)(=O)N3CCc4ccccc43)c2)N(C)C)cc1 (stereo unspecified) | ? | -75* | 10µM* | -6% | -8% | -14%
CC(=O)CC(=O)NC(=NC1CCCCC1)Nc1nc(C)cc(C)n1 | ? | -7 | ? | -3% | 10µM* | -12%
CC(=O)N(Cc1c(C)nn(-c2ccccc2)c1Cl)c1ccc(Cl)cc1 | ? | 17 | ? | -1% | -3% | -10%
COc1ccc(NC(=O)CC2C(=O)N(c3ccc(F)cc3)C(=O)N2Cc2ccc3c(c2)OCO3)cc1 (stereo unspecified) | -18% | · | ? | · | · | ·
COc1cc2cc3c(N)c(C(=O)NCc4ccco4)sc3nc2cc1OC | 23µM* | -58* | 15µM* | -8% | ? | 3%[9.24 µM]
CCc1noc(C)c1C(=O)Nc1nc(-c2ccc(Cl)cc2Cl)cs1 | 18µM* | ? | 18µM* | 2% | ? | 0%
Oc1cccc(Oc2ncc(C(F)(F)F)cc2Cl)c1 | 9% | 18 | 2% | -20% | 24% | -1%
Cc1ccc(C(=O)NS(=O)(=O)c2ccc(C)cc2)cc1 | -16% | 14 | -1% | -5% | 12% | -3%
N#C/C(=C(/O)COc1ccccc1)c1nnc2n1CCCCC2 | 6% | 20 | -3% | 11% | -1% | 20%
Cc1ccc(-c2c[n+](CC(=O)Nc3ccc(C)cc3C)c3n2CCC3)cc1 | ? | -73* | 15µM* | -11% | 0% | -16%
COc1ccc(/C=C2\SC(=S)N(CCC(=O)N3CCCCC3CCO)C2=O)cc1 (stereo unspecified) | ? | -9 | ? | 1% | ? | -2%
O=C(NCCCN1CCCC1=O)c1cc(S(=O)(=O)N2CCOCC2)ccc1Cl | 3% | 10 | 13% | -4% | 5% | -3%
